# Shown are actives, neighbours in structure and some others; about 3.7% of the full set was active somewhere.
# TIM10 inh – TIM10 yeast growth inhibition; S. cerevisiae TIM10 strain growth, BacTiter-Glo luminescence, 24 h; inhibition, % at 10 µM; 330,000 tested, 1.4% active;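 active = inhibition of 40% or more at the single tested concentration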;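 note: wild-type TIM10 isogenic control strain grown at permissive 25 °C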
# PfHsp90 set2 – growth inhibition of yeast expressing Plasmodium Hsp90 | S. cerevisiae expressing PfHsp90, BacTiter-Glo ATP, 48 h; yeast lacking PDR1 and PDR3 efflux regulators | inhibition, % at 9.4 µM | 310,000 tested, 0.32% active;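 active = every replicate shows inhibition above about 80%, whatever the replicate mean, limit read from the data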;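 note: 0% = DMSO neutral controls and 100% = 20 µM radicicol positive controls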
# tim23-1 inh – tim23-1 yeast growth inhibition. AID 463212. 330,000 tested, 1.3% active. inhibition, % at 20 µM. S. cerevisiae tim23-1 growth, BacTiter-Glo luminescence, 24 h;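 active = growth inhibition of the mutant yeast at or above 50%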;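 note: temperature-sensitive mutant grown at 25 °C; plate controls were DMSO-treated mutant yeast for no effect and medium wells lacking yeast for full effect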
# Rce1 inh – blocks yeast Ras-converting enzyme; 290,000 tested, 0.27% active; calls only; yeast membranes, quenched prenylated peptide cleavage fluorescence; Q03530; AID 2563;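 active = fall in fluorescence gain of 50% or more versus controls, with final raw signal at or below 3038400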;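 note: plate controls were neutral control wells for no effect and wells lacking membranes for full effect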
# Target sequence (Q03530 whole entry, looked up): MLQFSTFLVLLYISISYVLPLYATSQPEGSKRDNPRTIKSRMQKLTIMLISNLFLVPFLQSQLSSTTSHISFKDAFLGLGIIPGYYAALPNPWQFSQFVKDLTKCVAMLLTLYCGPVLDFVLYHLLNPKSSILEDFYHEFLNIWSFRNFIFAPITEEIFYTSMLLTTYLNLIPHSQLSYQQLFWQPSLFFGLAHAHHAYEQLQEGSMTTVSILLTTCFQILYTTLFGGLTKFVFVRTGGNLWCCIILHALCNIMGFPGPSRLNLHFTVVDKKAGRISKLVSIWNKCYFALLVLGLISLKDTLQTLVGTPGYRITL
# tim10-1 inh – growth inhibitors of tim10-1 mutant yeast; S. cerevisiae tim10-1 ts strain growth, BacTiter-Glo, 24 h; inhibition, % at 20 µM; 330,000 tested, 2.2% active; AID 463190;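 active = inhibition of at least 40%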;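 note: mutant grown at 25 °C; 0% = DMSO wells with yeast and 100% = wells holding no yeast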
# tim10 confirm – confirmation of TIM10 yeast growth inhibitors; shares compounds with TIM10 inh; S. cerevisiae tim10 strain growth, BacTiter-Glo luminescence, 24 h; inhibition, % at 10 µM; 4,600 tested, 63% active; AID 463215;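 active = inhibition of yeast growth at or above a set limit in either of two replicates at 10 µM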;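 note: this counterscreen used the strain with wild-type TIM10; 0% = yeast with DMSO and 100% = medium wells lacking yeast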
# tim23-1 conf – confirmation of tim23-1 mutant yeast growth inhibitors | shares compounds with tim23-1 inh | S. cerevisiae tim23-1 growth, BacTiter-Glo luminescence, 24 h | inhibition, % at 20 µM | 4,400 tested, 83% active | AID 463218;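 active = inhibition above about 39% in either of two replicate wells at 20 µM, limit read from the data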;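 note: temperature-sensitive tim23-1 mutant grown at 25 °C; 0% = DMSO wells with yeast and 100% = medium wells without yeast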
# The depositor's hits bear a star; i = inactive; · = no result given.
SMILES,TIM10 inh,PfHsp90 set2,tim23-1 inh,Rce1 inh,tim10-1 inh,tim10 confirm,tim23-1 conf
O=C(CCl)c1ccc2[nH]c(=O)oc2c1,-9,-9,11,i,-6,·,·
O=c1ccc(S(=O)(=O)N2CCCC2)cn1Cc1ccc(F)cc1,-1,-15,7,·,8,·,·
O=C(Nc1ccc(N2CCN(C(=O)c3cccs3)CC2)cc1)c1ccco1,3,21,12,i,6,·,·
Cc1ccc(-c2cc(-c3ccccc3Cl)[nH]n2)c(O)c1,51*,-9,65*,i,25,65*,9
Cc1cccc(-c2nc(Nc3cccc(O)c3)c3ccccc3n2)c1,53*,-44,78*,i,6,50*,24
CCn1cc(CNC(=O)C2CCC(=O)N(C3CCCCCC3)C2)cn1 (stereo not given),3,10,-4,i,-2,·,·
CCC(=C(c1ccc(OC)cc1)c1ccc(OC)cc1)c1cn(CC(O)CN(CCO)CCO)c2ccccc12 (stereo not given),15,29,40,i,19,·,·
COc1ccc2c(c1)CC/C2=N\NC(=O)c1ccccc1,-16,-1,3,i,-26,·,·
Oc1ccccc1-c1ccn[nH]1,-10,4,2,·,-4,·,·
CCN1CCN(C(=O)c2cc(-c3ccc(Cl)s3)nc3ccccc23)CC1,15,-11,29,i,39,·,·
CCCc1ccc(O)c(N=Cc2cc(Br)cc(OCC)c2O)c1,43*,9,57*,i,37,33*,74*
COc1ccc(CCNc2oc(-c3ccc(C)cc3)nc2C#N)cc1OC,53*,-5,55*,i,19,61*,76*
O=C(COc1ccc([N+](=O)[O-])cc1)Nn1cnnc1,10,16,-3,i,-4,·,·
COc1ccc(C(=O)OCc2c(F)cccc2Cl)cc1S(=O)(=O)N1CCOCC1,24,-2,37,·,19,·,·
Cc1ccc(C(C[N+](=O)[O-])Sc2ccc(N)cc2)cc1 (stereo not given),56*,107*,75*,i,39,51*,90*
CCOc1cc(/C=C\[N+](=O)[O-])ccc1OCC(=O)Nc1ccccc1C,56*,110*,58*,i,13,13,78*
CC(NC(=S)NC1CCC(C(C)(C)C)CC1)c1ccccc1 (stereo not given),26,1,31,i,38,·,·
CC(=O)Nc1ccc(-c2nnn(CC(=O)c3ccc(F)cc3)n2)cc1Cl,33,12,-11,i,-34,·,·
Cc1ccc(C(=O)Nc2ccc(-c3csc(C)n3)cc2)cc1,23,7,-14,i,-8,·,·
O=C(CNC(=O)c1ccccc1F)NCCc1ccc(Cl)cc1Cl,7,7,18,i,-3,·,·
CCCOc1ccc(C(=O)Nc2ccc(S(=O)(=O)N3C[C@@H]4C[C@@H](C3)c3cccc(=O)n3C4)cc2)cc1,3,3,10,·,9,·,·
O=C(Nc1cccc(Cl)c1)c1ccccc1,58*,-5,62*,·,39,57*,76*
O=C(Nc1csc(Cl)c1)c1ccccc1,43*,8,56*,i,20,41*,69*
CCNC(=S)NN=C1c2ccccc2-c2ccccc21,44*,-51,7,i,37,25,·
CC(C)(C)n1nnnc1C(c1cccc(C#N)c1)N1CCCc2ccccc21 (stereo not given),43*,4,37,i,36,25,·
SMILES,TIM10 inh,PfHsp90 set2,tim23-1 inh,Rce1 inh,tim10-1 inh,tim10 confirm,tim23-1 conf
N#Cc1ccc(NC(=O)COC(=O)CCNS(=O)(=O)c2ccccc2)cc1,-14,21,0,i,1,·,·
O=C(/C=C/c1ccc(Br)cc1)c1ccc(NC2=NCCCS2)cc1,52*,12,37,i,35,29,·
CSc1ccc(/C=C(\C#N)C(=O)NC2CCCCC2C)cc1 (stereo not given),56*,9,59*,i,39,65*,39*
CSc1nc(N)nc2c1ncn2CC(=O)Nc1ccc(C)c(C)c1,-3,-5,-10,·,-1,·,·
CN1CCSc2ccc(C(=O)Nc3cccc(F)c3)cc21,47*,23,68*,i,-15,51*,71*
COc1ccc2cc(CN(Cc3ccco3)Cc3nnnn3C3CCCCC3)c(=O)[nH]c2c1,41*,-31,59*,i,34,18,60*
NC(=S)N/N=C\c1ccccc1OCc1ccccc1,41*,-7,53*,i,10,-37,22
O=C(Nc1nccs1)c1ccc2ccccc2c1,46*,-38,54*,i,-27,52*,63*
Cc1c(C(=O)N(C)C2CCCCC2)sc2ncnc(N3CCN(c4ccccc4)CC3)c12,18,-4,35,i,33,·,·
O=C(Nc1ccc2oc(-c3ccccc3F)nc2c1)c1ccc2c(c1)OCCO2,46*,14,60*,i,39,36*,70*
Cc1ccc(NC(=O)c2ccccc2)s1,58*,·,55*,i,26,38*,74*
COc1ccc2c(c1O)C(=O)c1ccccc1C2=O,-19,·,15,i,-19,·,·
COc1ccc(-c2n[nH]c(C)c2-c2cnn(-c3ccccc3)c2)c(O)c1C,48*,-14,51*,i,39,45*,59*
Cc1ccc2c(c1)COc1c3ccc(C(=O)NCC4CC4)cc3nn1-2,41*,13,61*,i,16,31*,54*
COCCCn1c(=O)c2ccccc2n(Cc2cc(C(=O)OC)ccc2OC)c1=O,9,14,24,i,5,·,·
C=CCC1(C#N)C(SC)=NC2=C(C(=O)CC(C)(C)C2)C1c1ccc(Br)cc1 (stereo not given),44*,-13,55*,i,39,32*,43*
Cc1cc(C)c(OCC(=O)Nc2cccc(NC(=O)c3ccco3)c2)c(Br)c1,45*,-2,55*,i,18,29,44*
O=C(Nc1cc2c(cc1Br)OCCO2)c1ccc(=O)[nH]c1,2,-2,7,·,2,·,·
COc1ccccc1NC(=O)Nc1nc(CC(=O)Nc2cc(F)ccc2F)cs1,12,-1,34,i,17,·,·
O=C(COc1cccc(NC(=O)c2ccco2)c1)c1ccccc1,48*,·,54*,i,21,25,66*
O=[N+]([O-])C(=C1Nc2ccccc2N1)/C(Cl)=C(/Cl)Br,57*,4,37,i,26,41*,·
O=C(/C=C/c1cccc([N+](=O)[O-])c1)c1ccco1,62*,85*,64*,·,35,76*,3
CCc1ccc(NC(=S)N(Cc2ccc(Cl)cc2)Cc2ccc(C(=O)O)cc2)cc1,6,-12,37,i,8,·,·
Cc1onc(-c2c(F)cccc2Cl)c1C(=O)Nc1cccc(S(=O)(=O)NC2=NCCC2)c1,6,·,1,i,0,·,·

# Screening data from PubChem BioAssay.
